LYPLA1 counter: counter-screen for PME1 inhibitors: inhibitors of human LYPLA1; actives 0.16% (n = 320,000); recombinant LYPLA1, FP-Rh probe fluorescence polarization; inhibition, % at 5.9 µM;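 active means inhibition above the mean of all tested compounds plus 3 SD, set per campaign, cut at about 14% in these data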;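 further: inhibitors block serine hydrolase probe labeling of LYPLA1 so polarization falls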
Target sequence (O75608 whole entry, looked up): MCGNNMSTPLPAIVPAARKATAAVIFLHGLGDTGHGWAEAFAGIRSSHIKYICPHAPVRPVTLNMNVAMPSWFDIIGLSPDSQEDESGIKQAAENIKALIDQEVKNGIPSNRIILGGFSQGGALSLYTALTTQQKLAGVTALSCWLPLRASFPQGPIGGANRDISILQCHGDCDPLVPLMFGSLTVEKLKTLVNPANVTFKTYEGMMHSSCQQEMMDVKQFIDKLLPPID
EBNA-1 inhibitor: blocks EBNA-1 binding to DNA | EBNA-1 DNA binding, fluorescence polarization | inhibition, % at 14.8 µM | actives 0.34% (n = 300,000); in the data active means inhibition above about 28%
ZTA DNA inh: counter-screen for EBNA-1 inhibitors: inhibitors of Epstein-Barr virus ZTA; ZTA-DNA binding, fluorescence polarization; inhibition, % at 11 µM; actives 0.15% (n = 320,000); AID 2234; in the data active means inhibition above about 33%
LYPLA2 counter: blocks human lysophospholipase 2, a PME1 counter-screen | recombinant LYPLA2, FP-Rh probe fluorescence polarization | inhibition, % at 5.9 µM | actives 0.38% (n = 320,000) | O95372 | AID 2177;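 active means inhibition above the screen-wide mean plus 3 SD, limit set per campaign, cut at about 26% in these data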
Target sequence (O95372 whole entry, looked up): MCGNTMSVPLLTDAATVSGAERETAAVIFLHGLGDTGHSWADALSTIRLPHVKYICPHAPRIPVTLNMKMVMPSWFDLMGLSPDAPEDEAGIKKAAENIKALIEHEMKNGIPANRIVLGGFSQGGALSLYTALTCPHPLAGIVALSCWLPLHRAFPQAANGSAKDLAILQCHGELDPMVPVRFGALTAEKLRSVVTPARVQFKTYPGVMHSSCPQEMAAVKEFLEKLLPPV
PAD4 FP inh: inhibitors of human PAD4; AID 485272; Q9UM07; actives 0.41% (n = 330,000); recombinant PAD4, RCA probe fluorescence polarization; inhibition, % at 6.36 µM;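 active means percent inhibition above a cutoff equal to the mean of all tested compounds plus 3 SD, cut at about 15% in these data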
GSTO1 inh: blocks human GSTO1 in RBBP9 counter-screen. P78417. recombinant GSTO1, activity-based probe fluorescence polarization. inhibition, % at 5.96 µM. actives 1.1% (n = 300,000);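 active means inhibition above the campaign mean inhibition plus 3 SD, cut at about 35% in these data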
GSTO1 confirm: confirmation of human GSTO1 inhibitors. shares compounds with GSTO1 inh. recombinant GSTO1, probe fluorescence polarization. inhibition, % at 5.96 µM. actives 54% (n = 2,400);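 active means inhibition above the primary screen's cutoff, its mean inhibition plus 3 SD, cut at about 35% in these data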;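 further: loss of polarization as inhibitors block binding of rhodamine sulfonate ester activity probe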
GSTO1 recomb ABPP: inhibitors of recombinant human GSTO1; actives 30% (n = 130); inhibition, % at 1 µM; shares compounds with GSTO1 inh; gel ABPP SE-Rh probe fluorescence;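 active means inhibition of the enzyme GSTO1 above about 75%, limit read from the data; inactive means inhibition below that limit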
Large screens that a line does not name were inactive (follow-up assays come after a bar, where shown). In the library only some 1.7% were active in any assay of this set; here they are far more common.

COc1ccc(CCNC(=O)C2CCN(C(=O)c3ccc(Br)cc3)CC2)cc1OC	none
COc1ccc(CC(=O)Nc2cccc(-c3ccc4nnc(C)n4n3)c2)cc1OC	none
COc1ccc(OC)c2sc(N3CCN(C(=O)c4ccc([N+](=O)[O-])s4)CC3)nc12	GSTO1 inh 54.0 | GSTO1 confirm inactive
CC1CCc2c(sc3nc(C(C)(C)C)nc(N4CCN(C(=O)CCl)CC4)c23)C1 (stereo not drawn)	GSTO1 inh 73 | GSTO1 confirm 74 | GSTO1 recomb ABPP inactive
Cc1cccc(OCc2nnc(SCC(=O)Nc3ncc(C)s3)o2)c1	none
O=c1c2ccccc2nc(SCc2ccc([N+](=O)[O-])cc2)n1-c1ccccc1	none
CCN(CC)S(=O)(=O)c1ccc(NS(=O)(=O)c2ccc3oc(=O)[nH]c3c2)cc1	GSTO1 inh 44 | GSTO1 confirm 58
COc1ccccc1CNC(=O)c1ccc2ccccc2n1	none
Cc1n[nH]c(=O)c2c(NC(=O)CSc3ccccc3Cl)oc(C)c12	none
CNCc1ccccc1Sc1cc(O)ccc1O	GSTO1 inh 89.1 | GSTO1 confirm 55.5
COc1cc2c(cc1NC(=O)CSc1nnc(Cc3cccs3)n1C)oc1ccccc12	GSTO1 inh 46 | GSTO1 confirm inactive
Cc1ccc(CC(=O)N2CCN(c3cccc(C(F)(F)F)c3)CC2)cc1	none
COc1cc(NC(=O)c2cccnc2)c(OC)cc1NC(=O)c1ccc(Br)cc1	none
COc1cccc(NC(=O)c2nnn(CC(=O)Nc3cc(C)cc(C)c3)c2N)c1	none
O=C(O)c1cc(O)c2c(c1)[C@@H]([C@H]1c3cc(C(=O)O)cc(O)c3C(=O)c3c(O[C@@H]4O[C@H](CO)[C@@H](O)[C@H](O)[C@H]4O)cccc31)c1cccc(OC3O[C@H](CO)[C@@H](O)[C@H](O)[C@H]3O)c1C2=O (stereo partly drawn)	LYPLA1 counter 28, EBNA-1 inhibitor 94, LYPLA2 counter 90, GSTO1 inh 84 | GSTO1 confirm 80
Oc1ccc(/C=N/N=C(c2ccccc2)c2ccccc2)c(O)c1O	GSTO1 inh 53.9 | GSTO1 confirm inactive
NC(=O)c1ccc(NC(=O)c2cccc3c2OCCCO3)cc1	none
COC(=O)CCCC1=CC2=C(c3ccccc3)C(=O)C(C)(OC(=O)C3CCCC3)C(=O)C2=CN1CCCCO (stereo not drawn)	GSTO1 inh 45.4 | GSTO1 confirm inactive
COc1cc2c(cc1OC)C(c1cc(Br)ccc1F)N(C(=O)CCl)CC2 (stereo not drawn)	GSTO1 inh 86 | GSTO1 confirm 96 | GSTO1 recomb ABPP 87
O=C(N/N=C/c1ccc(O)c(O)c1)c1cccc(S(=O)(=O)N2CCCC2)c1	GSTO1 inh 67.2 | GSTO1 confirm inactive
Cn1nc(C(=O)NCC2CCCO2)c2ccccc2c1=O (stereo not drawn)	GSTO1 inh 75 | GSTO1 confirm inactive
COCc1nc2ccccc2n1CCc1ccccc1	GSTO1 inh 40 | GSTO1 confirm inactive
CC(=O)NN1C(=O)/C(=C/c2ccc(Br)o2)SC1=S	GSTO1 inh 64 | GSTO1 confirm 78
COc1ccc(-c2cc(-c3ccccc3)c(C#N)c(S(C)=O)n2)cc1 (stereo not drawn)	none
O=C(NN1C(=O)/C(=C\c2cccnc2)SC1=S)c1ccco1	none
CCCOC(=O)Nc1sc2c(c1C(N)=O)CCCC2	none
C/C(=N\OCC(=O)OCC(=O)NC(=O)c1ccc(OC(F)F)cc1)c1ccc2c(c1)OCO2	none
CC1(C)Cc2c(cnn2-c2ccc(F)cc2)C(NC(=O)CCC(F)(F)F)C1 (stereo not drawn)	none
O=C(NCc1ccc2[nH]c3c(c2c1)CCCC3)N1CCOCC1	GSTO1 inh 49 | GSTO1 confirm 59
O=C1[C@@H](Oc2ccccc2)[C@@H](c2ccncc2)N1c1ccncc1	none (no result: LYPLA1 counter, EBNA-1 inhibitor, ZTA DNA inh, LYPLA2 counter, GSTO1 inh)
COc1ccc(C(=O)COC(=O)CNC(=O)c2ccccc2)cc1F	none (no result: EBNA-1 inhibitor, GSTO1 inh)
NS(=O)(=O)c1ccc2nc(NC(=O)c3ccc4c(c3)OCCO4)sc2c1	GSTO1 inh 42 | GSTO1 confirm inactive
CCNc1nc(NCC)nc(N/N=C/c2ccc(O)c(O)c2)n1	GSTO1 inh 38.2 | GSTO1 confirm inactive
COC(=O)CCC(=O)OC1(C)C(=O)C=C2C=C(C3CC3)N(CCc3c[nH]c4ccccc34)C=C2C1=O (stereo not drawn)	none
Cc1cc(/C=C2\SC(=S)NC2=O)c(C)n1C1CC1	GSTO1 inh 40 | GSTO1 confirm 51
COc1ccc(-c2nc(N)n(C(=O)c3ccccc3Cl)n2)cc1	none
Cc1ccc(C(=O)CSc2nnnn2C(C)C)c(C)c1	GSTO1 inh 39.4 | GSTO1 confirm 37.5
C=C[C@]1(C)C=C2CCC3[C@](C)(CCC[C@@]3(C)C(=O)O)C2CC1 (stereo partly drawn)	none
COC(=O)CCCC1=CC2=C(c3ccccc3)C(=O)C(C)(OC(=O)C3CCCC3)C(=O)C2=CN1Cc1ccco1 (stereo not drawn)	none
Cc1c(NC(=O)C(C)OC(=O)c2ccc([N+](=O)[O-])s2)c(=O)n(-c2ccccc2)n1C (stereo not drawn)	GSTO1 inh 43.9 | GSTO1 confirm inactive
COC(=O)c1cnc(N2CCCN(S(=O)(=O)c3ccc(C(F)(F)F)cc3)CC2)nc1C(F)(F)F	none
C=C1c2cccc(O)c2C(O)=C2C(=O)[C@]3(O)C(O)=C(C(N)=O)C(=O)[C@@H](N(C)C)[C@@H]3[C@@H](O)[C@H]12	GSTO1 inh 63.2 | GSTO1 confirm 70.0
CC(=O)NN1C(=O)/C(=C\c2ccccc2)SC1=S	none
CCNC(=S)N1CCN(c2ccc([N+](=O)[O-])cc2)CC1	none
Nc1ncnc2oc(-c3ccco3)c(-c3ccco3)c12	GSTO1 inh 55.6 | GSTO1 confirm inactive
COc1ccc(C2C=C(c3ccc(F)cc3)NC(=S)N2)cc1OC (stereo not drawn)	none
COc1ccc(S(=O)(=O)N2CCOCC2)cc1NC(=O)c1ccc2c(c1)OCCO2	none
O=C(NCc1n[nH]c(=S)n1-c1ccc(Br)cc1)c1ccc(S(=O)(=O)N2CCCCC2)cc1	none
Cc1ccc(N(NC(=O)C(O)(c2ccccc2)c2ccccc2)C(=O)CCl)cc1	GSTO1 inh 82.3 | GSTO1 confirm 92.2
CC(=O)OC(COc1ccccc1)Cn1cnc2cc(C)c(C)cc21 (stereo not drawn)	none
Cc1[nH]n(-c2ccccc2)c(=O)c1C(c1ccc(O)c([N+](=O)[O-])c1)c1c(C)[nH]n(-c2ccccc2)c1=O	PAD4 FP inh 57, GSTO1 inh 59 | GSTO1 confirm 47
CCCCOc1ccc(OC(=O)c2cccnc2)cc1	none
CCOC(=O)c1c(C)[nH]c(C)c1C(=O)COC(=O)c1cccc(S(=O)(=O)NC)c1	GSTO1 inh 40.2 | GSTO1 confirm inactive
CC(C)C1=CC2=CCC3C(C)(C(=O)O)CCCC3(C)C2CC1 (stereo not drawn) (tested in a mixture with another compound)	GSTO1 inh 38.8 | GSTO1 confirm inactive

Bioassay records: PubChem, The Scripps Research Institute Molecular Screening Center
